# About 79,000 compounds went through this panel and 15% of them were active in at least one assay; those are over-represented in the sample as a whole. A number with no mark means an inactive call. Activity calls are given as the source filed them. Rule as the data show it: active = growth inhibition above about 70%; inactive = the rest.
# How the values were obtained:
# [1] = NCI Yeast Anticancer Drug Screen. Data for the rad52 strain (AID 147);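 also: 0% = growth of vehicle-treated control cultures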; conditions: S. cerevisiae rad52 mutant growth inhibition, hits give high values
# How it was run: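 Compounds are applied to a genetically defined yeast strain lacking normal DNA damage repair, and inhibition of growth is expressed relative to cultures given vehicle only.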
# [2] = NCI Yeast Anticancer Drug Screen. Data for the wt1 strain (AID 149);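 also: 0% = growth of vehicle-treated wt1 cultures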; conditions: S. cerevisiae wt1 strain (SPY 50644) growth inhibition, hits give high values
# How it was run: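 Using yeast strain wt1, compound-induced growth inhibition was determined against vehicle-treated cultures.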
# [3] = NCI Yeast Anticancer Drug Screen. Data for the rad50EPP+ strain (AID 151);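 also: 0% = growth of vehicle-treated control cultures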; conditions: S. cerevisiae rad50 mutant strain, hits give high values
# How it was run: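 Compounds were applied to the rad50EPP+ yeast strain, which bears a defined DNA repair alteration, and growth inhibition was determined relative to vehicle-treated cultures.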
# [4] = NCI Yeast Anticancer Drug Screen. Data for the mgt1 strain (AID 153); conditions: S. cerevisiae mgt1 mutant growth inhibition, hits give high values
# How it was run: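 Strain: mgt1 yeast, one of a set carrying defined DNA damage repair or cell cycle control alterations. Compound-treated growth compared with vehicle.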
# [5] = NCI Yeast Anticancer Drug Screen. Data for the rad50 strain (AID 155);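 also: 0% = growth of vehicle-only cultures of the same strain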; conditions: S. cerevisiae rad50 strain growth inhibition, hits give high values
# How it was run: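 Relative growth inhibition (compound vs vehicle) was measured in yeast with a defined repair-gene alteration.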
# [6] = NCI Yeast Anticancer Drug Screen. Data for the mec2-1 strain (AID 157); conditions: S. cerevisiae mec2-1 strain, hits give high values
# How it was run: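 Strain: mec2-1 (DNA repair/cell cycle alteration). Compound exposure, then growth measured; inhibition expressed relative to vehicle.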
# [7] = NCI Yeast Anticancer Drug Screen. Data for the rad14 strain (AID 159);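 also: 0% = growth of vehicle-treated control cultures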; conditions: S. cerevisiae rad14 strain growth inhibition, hits give high values
# How it was run: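 Screen for anticancer potential: a yeast strain altered in DNA damage repair is grown with compound, and reduced growth is quantified against vehicle controls.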
# [8] = NCI Yeast Anticancer Drug Screen. Data for the sgs1 mgt1 strain (AID 161);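 also: 0% = growth of cultures given vehicle only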; conditions: S. cerevisiae sgs1 mgt1 strain, hits give high values
# How it was run: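 Inhibition of yeast growth, normalised to vehicle-treated controls, is reported for a strain bearing genetic alterations in DNA damage repair.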
# [9] = NCI Yeast Anticancer Drug Screen. Data for the CLN2oe strain (AID 163);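 also: 0% = growth of vehicle-only control cultures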; conditions: S. cerevisiae CLN2oe strain, hits give high values
# How it was run: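 Growth of a genetically modified yeast strain is measured after compound exposure and compared with cultures given vehicle alone.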
# [10] = NCI Yeast Anticancer Drug Screen. Data for the cln2 rad14 strain (AID 165);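 also: 0% = growth equal to vehicle treated cultures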; conditions: S. cerevisiae cln2 rad14 strain, hits give high values
# How it was run: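 Compounds are applied to the cln2 rad14 yeast strain, and growth is then compared with that of vehicle-treated cultures to give inhibition.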
# [11] = NCI Yeast Anticancer Drug Screen. Data for the bub3 strain (AID 167); conditions: S. cerevisiae bub3 mutant strain, hits give high values
# How it was run: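 Screening used yeast with an engineered genetic alteration affecting cell cycle control. Compound-exposed cultures were compared with vehicle cultures, and reduced growth was taken as inhibition.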
# [12] = NCI Yeast Anticancer Drug Screen. Data for the wt2 strain (AID 169);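 also: 0% = growth of vehicle-treated yeast cultures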; conditions: S. cerevisiae wt2 strain growth inhibition, hits give high values
# How it was run: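 This strain belongs to a panel of yeast strains with defined genetic alterations in DNA damage repair or cell cycle control. Compounds are applied, and growth inhibition is measured against vehicle-treated cultures.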
# [13] = NCI Yeast Anticancer Drug Screen. Data for the mlh1 strain (AID 171);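 also: 0% = growth of vehicle-treated control cultures of the same strain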; conditions: S. cerevisiae mlh1 strain growth inhibition, hits give high values
# How it was run: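 Growth of the mutant yeast strain after compound exposure, expressed as inhibition relative to vehicle-only controls.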
# [14] = NCI Yeast Anticancer Drug Screen. Data for the sgs1 strain (AID 173);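 also: 0% = growth of vehicle-only control cultures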; conditions: S. cerevisiae sgs1 mutant, hits give high values
# How it was run: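 Growth of a yeast strain bearing a defined genetic alteration is measured after compound treatment. Inhibition is expressed relative to vehicle-only controls.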
# [15] = NCI Yeast Anticancer Drug Screen. Data for the mlh1 rad18 strain (AID 175); conditions: S. cerevisiae mlh1 rad18 strain growth inhibition, hits give high values
# How it was run: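 Read-out is yeast growth inhibition, calculated against vehicle-only controls. The compound was applied to a strain engineered with DNA damage repair alterations.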
# [16] = NCI Yeast Anticancer Drug Screen. Data for the rad18 strain (AID 177); conditions: S. cerevisiae rad18 mutant growth inhibition, hits give high values
# How it was run: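 Growth of the mutant yeast strain after compound exposure, normalised to vehicle-only cultures.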
# [17] = at 5.0 µM (retest, dose inferred, filed as 0.5)
# [18] = at 50.0 µM (retest, dose inferred, filed as 5.0)
structure (smiles),measurement,setting,value
C[CH2][Sn]1([CH2]C)[O]C2C(O)OC(CO)C(O)C2[O]1 (stereo unspecified),growth inhibition,[1]; at 1.2 µM,0%
same,growth inhibition,[1]; at 3.7 µM,10%
same,growth inhibition,[1]; at 11.0 µM,19%
same,growth inhibition,[1]; at 33.0 µM,29%
same,growth inhibition,[1]; at 100.0 µM,76% (active)
same,growth inhibition,[2]; at 1.2 µM,-8%
same,growth inhibition,[2]; at 3.7 µM,-15%
same,growth inhibition,[2]; at 11.0 µM,-9%
same,growth inhibition,[2]; at 33.0 µM,-2%
same,growth inhibition,[2]; at 100.0 µM,61%
same,growth inhibition,[3]; at 1.2 µM,-8%
same,growth inhibition,[3]; at 3.7 µM,-21%
same,growth inhibition,[3]; at 11.0 µM,-34%
same,growth inhibition,[3]; at 33.0 µM,-23%
same,growth inhibition,[3]; at 100.0 µM,-17%
same,growth inhibition,[4]; at 1.2 µM,-19%
same,growth inhibition,[4]; at 3.7 µM,-21%
same,growth inhibition,[4]; at 11.0 µM,-3%
same,growth inhibition,[4]; at 33.0 µM,2%
same,growth inhibition,[4]; at 100.0 µM,69%
same,growth inhibition,[5]; at 1.2 µM,12%
same,growth inhibition,[5]; at 3.7 µM,12%
same,growth inhibition,[5]; [17],17%
same,growth inhibition,[5]; at 11.0 µM,-7%
same,growth inhibition,[5]; at 33.0 µM,4%
same,growth inhibition,[5]; [18],67%
same,growth inhibition,[5]; at 50.0 µM,33.5%
same,growth inhibition,[5]; at 100.0 µM,66%
same,growth inhibition,[6]; at 1.2 µM,10%
same,growth inhibition,[6]; at 3.7 µM,4%
same,growth inhibition,[6]; [17],8%
same,growth inhibition,[6]; at 11.0 µM,4%
same,growth inhibition,[6]; at 33.0 µM,24%
same,growth inhibition,[6]; [18],75% (active)
same,growth inhibition,[6]; at 50.0 µM,80.5% (active)
same,growth inhibition,[6]; at 100.0 µM,67%
same,growth inhibition,[7]; at 1.2 µM,1%
same,growth inhibition,[7]; at 3.7 µM,-4%
same,growth inhibition,[7]; at 11.0 µM,2%
same,growth inhibition,[7]; at 33.0 µM,-5%
same,growth inhibition,[7]; at 100.0 µM,15%
same,growth inhibition,[8]; [17],22%
same,growth inhibition,[8]; [18],71% (active)
same,growth inhibition,[8]; at 50.0 µM,53.5%
same,growth inhibition,[9]; at 1.2 µM,-53%
same,growth inhibition,[9]; at 3.7 µM,-73%
same,growth inhibition,[9]; at 11.0 µM,-69%
same,growth inhibition,[9]; at 33.0 µM,-100%
same,growth inhibition,[9]; at 100.0 µM,45%
same,growth inhibition,[10]; [17],-1%
same,growth inhibition,[10]; [18],37%
same,growth inhibition,[10]; at 50.0 µM,63.6%
same,growth inhibition,[11]; at 1.2 µM,3%
same,growth inhibition,[11]; at 3.7 µM,4%
same,growth inhibition,[11]; [17],6%
same,growth inhibition,[11]; at 11.0 µM,10%
same,growth inhibition,[11]; at 33.0 µM,8%
same,growth inhibition,[11]; [18],69%
same,growth inhibition,[11]; at 50.0 µM,55.6%
same,growth inhibition,[11]; at 100.0 µM,63%
same,growth inhibition,[12]; at 1.2 µM,-58%
same,growth inhibition,[12]; at 3.7 µM,-42%
same,growth inhibition,[12]; at 11.0 µM,-27%
same,growth inhibition,[12]; at 33.0 µM,15%
same,growth inhibition,[12]; at 100.0 µM,82% (active)
same,growth inhibition,[13]; at 1.2 µM,-2%
same,growth inhibition,[13]; at 3.7 µM,-2%
same,growth inhibition,[13]; at 11.0 µM,-4%
same,growth inhibition,[13]; at 33.0 µM,-12%
same,growth inhibition,[13]; at 100.0 µM,39%
same,growth inhibition,[14]; at 1.2 µM,-12%
same,growth inhibition,[14]; at 3.7 µM,-5%
same,growth inhibition,[14]; at 11.0 µM,-8%
same,growth inhibition,[14]; at 33.0 µM,16%
same,growth inhibition,[14]; at 100.0 µM,59%
same,growth inhibition,[15]; [17],26%
same,growth inhibition,[15]; [18],88% (active)
same,growth inhibition,[15]; at 50.0 µM,72.5% (active)
same,growth inhibition,[16]; at 1.2 µM,11%
same,growth inhibition,[16]; at 3.7 µM,0%
same,growth inhibition,[16]; at 11.0 µM,8%
same,growth inhibition,[16]; at 33.0 µM,23%
same,growth inhibition,[16]; at 100.0 µM,73% (active)
O=c1oc2ccccc2c(O)c1C(c1ccc2c(c1)Cc1ccccc1-2)c1c(O)c2ccccc2oc1=O,growth inhibition,[1]; at 1.2 µM,-7%
same,growth inhibition,[1]; at 3.7 µM,15%
same,growth inhibition,[1]; at 11.0 µM,19%
same,growth inhibition,[1]; at 33.0 µM,65%
same,growth inhibition,[1]; at 100.0 µM,96% (active)
same,growth inhibition,[2]; at 1.2 µM,-16%
same,growth inhibition,[2]; at 3.7 µM,-5%
same,growth inhibition,[2]; at 11.0 µM,5%
same,growth inhibition,[2]; at 33.0 µM,53%
same,growth inhibition,[2]; at 100.0 µM,97% (active)
same,growth inhibition,[3]; at 1.2 µM,-16%
same,growth inhibition,[3]; at 3.7 µM,43%
same,growth inhibition,[3]; at 11.0 µM,46%
same,growth inhibition,[3]; at 33.0 µM,50%
same,growth inhibition,[3]; at 100.0 µM,51%
same,growth inhibition,[4]; at 1.2 µM,6%
same,growth inhibition,[4]; at 3.7 µM,8%
same,growth inhibition,[4]; at 11.0 µM,31%
same,growth inhibition,[4]; at 33.0 µM,97% (active)
same,growth inhibition,[4]; at 100.0 µM,97% (active)
same,growth inhibition,[5]; at 1.2 µM,1%
same,growth inhibition,[5]; at 3.7 µM,14%
same,growth inhibition,[5]; [17],17%
same,growth inhibition,[5]; at 11.0 µM,22%
same,growth inhibition,[5]; at 33.0 µM,61%
same,growth inhibition,[5]; [18],5%
same,growth inhibition,[5]; at 50.0 µM,70.2% (active)
same,growth inhibition,[5]; at 100.0 µM,96% (active)
same,growth inhibition,[6]; at 1.2 µM,-18%
same,growth inhibition,[6]; at 3.7 µM,-4%
same,growth inhibition,[6]; [17],12%
same,growth inhibition,[6]; at 11.0 µM,25%
same,growth inhibition,[6]; at 33.0 µM,95% (active)
same,growth inhibition,[6]; [18],92% (active)
same,growth inhibition,[6]; at 50.0 µM,89% (active)
same,growth inhibition,[6]; at 100.0 µM,97% (active)
same,growth inhibition,[7]; at 1.2 µM,9%
same,growth inhibition,[7]; at 3.7 µM,14%
same,growth inhibition,[7]; at 11.0 µM,18%
same,growth inhibition,[7]; at 33.0 µM,97% (active)
same,growth inhibition,[7]; at 100.0 µM,98% (active)
same,growth inhibition,[8]; [17],-14%
same,growth inhibition,[8]; [18],96% (active)
same,growth inhibition,[8]; at 50.0 µM,73.4% (active)
same,growth inhibition,[9]; at 1.2 µM,23%
same,growth inhibition,[9]; at 3.7 µM,0%
same,growth inhibition,[9]; at 11.0 µM,15%
same,growth inhibition,[9]; at 33.0 µM,91% (active)
same,growth inhibition,[9]; at 100.0 µM,97% (active)
same,growth inhibition,[10]; [17],10%
same,growth inhibition,[10]; [18],95% (active)
same,growth inhibition,[10]; at 50.0 µM,79% (active)
same,growth inhibition,[11]; at 1.2 µM,-7%
same,growth inhibition,[11]; at 3.7 µM,-2%
same,growth inhibition,[11]; [17],18%
same,growth inhibition,[11]; at 11.0 µM,13%
same,growth inhibition,[11]; at 33.0 µM,63%
same,growth inhibition,[11]; [18],95% (active)
same,growth inhibition,[11]; at 50.0 µM,75.9% (active)
same,growth inhibition,[11]; at 100.0 µM,96% (active)
same,growth inhibition,[12]; at 1.2 µM,-17%
same,growth inhibition,[12]; at 3.7 µM,-14%
same,growth inhibition,[12]; at 11.0 µM,52%
same,growth inhibition,[12]; at 33.0 µM,95% (active)
same,growth inhibition,[12]; at 100.0 µM,93% (active)
same,growth inhibition,[13]; at 1.2 µM,4%
same,growth inhibition,[13]; at 3.7 µM,3%
same,growth inhibition,[13]; at 11.0 µM,25%
same,growth inhibition,[13]; at 33.0 µM,96% (active)
same,growth inhibition,[13]; at 100.0 µM,98% (active)
same,growth inhibition,[14]; at 1.2 µM,18%
same,growth inhibition,[14]; at 3.7 µM,29%
same,growth inhibition,[14]; at 11.0 µM,17%
same,growth inhibition,[14]; at 33.0 µM,83% (active)
same,growth inhibition,[14]; at 100.0 µM,97% (active)
same,growth inhibition,[15]; [17],14%
same,growth inhibition,[15]; [18],59%
same,growth inhibition,[15]; at 50.0 µM,88% (active)
same,growth inhibition,[16]; at 1.2 µM,21%
same,growth inhibition,[16]; at 3.7 µM,25%
same,growth inhibition,[16]; at 11.0 µM,23%
same,growth inhibition,[16]; at 33.0 µM,52%
same,growth inhibition,[16]; at 100.0 µM,96% (active)

# Reference: PubChem BioAssay (NCI)
